Some test systems named below: NCI-H23 lung; NCI-H322M lung; HOP-62 NSCLC; NCI-H460 lung; HOP-92 NSCLC; NCI-H522 lung; A549/ATCC NSCLC; 786-0 renal; COLO 205 colon; DU-145 prostate; K-562 leukemia; MALME-3M melanoma; MDA-MB-231 breast; RXF 393 renal; SF-268 CNS; SF-295 CNS; SF-539 CNS; UACC-257 melanoma; M14 melanoma; HCT-15 colon.
What all share (experiment): NCI-60 one-dose screen, 48 h (100 = growth as untreated, 0 = no growth, -100 = all killed)
Conditions in all cases: 10 µM unless noted

Compounds without any hit were thinned out: in the full panel of roughly 83,000, 20% have a hit.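 Plates (96-well) were seeded with cells, treated with compound at one concentration, and incubated for 48 hours before percent growth was determined.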 Unmarked numbers belong to inactive results. Calls of active or inactive are those of the source. Rule for the calls: active = growth percent below 10; inactive = the rest.

As for `COc1ccc2[nH]c(O)c(N=NC(=O)c3oc4ccccc4c3C)c2c1`, the growth in the assay with NCI-H23 lung was 10.6%; in the assay on NCI-H322M lung, 30.6%; with HOP-62 NSCLC, -24.1% (active); with NCI-H460 lung, -22.8% (active); in the assay with HOP-92 NSCLC, -44% (active); with NCI-H522 lung it was 54.3%. The growth is -23.6% (active) with A549/ATCC NSCLC; -66.9% (active) in the assay with 786-0 renal; 22.8% in the assay with COLO 205 colon; 17.6% with DU-145 prostate; 42.5% with K-562 leukemia; -29.5% (active) with MALME-3M melanoma. The growth in the assay with MDA-MB-231 breast was 23.8%; in the assay on RXF 393 renal, -36.2% (active); with SF-268 CNS it was 57.7%; with SF-295 CNS it was 5.05% (active); with SF-539 CNS it was 37.5%; in the assay on UACC-257 melanoma, 50%. Besides, the growth with M14 melanoma was 28.7%; with HCT-15 colon, 41.1%.

As to `O=S1(=O)N(Cc2ccccc2)[C@@H](Cc2ccccc2)[C@H](O)[C@H](O)[C@H](Cc2ccccc2)N1Cc1ccccc1`, the growth was 1.32% (active) in the assay on NCI-H23 lung; 12.6% with NCI-H322M lung; 18.4% with HOP-62 NSCLC; -44.8% (active) in the assay on NCI-H460 lung; 4.2% (active) in the assay on HOP-92 NSCLC; 9.21% (active) with NCI-H522 lung. Further, the growth is 6.12% (active) with A549/ATCC NSCLC; -1.43% (active) in the assay on 786-0 renal; -0.273% (active) in the assay on COLO 205 colon; -23.4% (active) in the assay on DU-145 prostate; 3.12% (active) in the assay on K-562 leukemia; -14.2% (active) in the assay with MALME-3M melanoma. Further, the growth is -7.98% (active) with MDA-MB-231 breast; -40.8% (active) in the assay with RXF 393 renal; 25.3% in the assay with SF-268 CNS; -11.2% (active) in the assay on SF-295 CNS; -5.16% (active) with SF-539 CNS; -22.1% (active) in the assay on UACC-257 melanoma. For the same compound, the growth in the assay on M14 melanoma was -2.4% (active); with HCT-15 colon it was 3.16% (active).

As for `CCN1C(=O)N(c2ccccc2)C2NN=c3s/c(=C4\C(=O)N(C(C)C)c5ccccc54)c(=O)n3C21` (stereo not given), the growth with NCI-H23 lung was 46.5%; with NCI-H322M lung, 54.4%; with HOP-62 NSCLC, 36.2%; in the assay with NCI-H460 lung it was 5.98% (active); in the assay with HOP-92 NSCLC it was 95.7%; with NCI-H522 lung it was 14.7%. Moreover, the growth with A549/ATCC NSCLC was 21%; in the assay on 786-0 renal, 28.3%; in the assay on COLO 205 colon it was 2.82% (active); in the assay on DU-145 prostate, 9.07% (active); with K-562 leukemia, 10.6%; in the assay with MALME-3M melanoma, 65.2%. Moreover, the growth was 32.9% in the assay on MDA-MB-231 breast; -6.1% (active) in the assay with RXF 393 renal; 36.7% in the assay on SF-268 CNS; 17.9% in the assay with SF-295 CNS; -2.62% (active) in the assay on SF-539 CNS; 76.4% in the assay with UACC-257 melanoma. The values for the growth in the assay on M14 melanoma and with HCT-15 colon were 10.9% and 17.7%, respectively.

Regarding `COc1nccc2cc3c(=O)n4c(cc5ccccc54)c(=O)n3c12`, the growth is 89.8% in the assay on NCI-H23 lung; 86.3% in the assay with NCI-H322M lung; 82.3% in the assay with HOP-62 NSCLC; 103% with NCI-H460 lung; 118% with HOP-92 NSCLC; 93.7% in the assay on NCI-H522 lung. In addition, the growth was 104% in the assay with A549/ATCC NSCLC; 102% in the assay with 786-0 renal; 102% with COLO 205 colon; 111% in the assay on DU-145 prostate; 91.9% with K-562 leukemia; 85.7% in the assay with MALME-3M melanoma. For the same compound, the growth in the assay on MDA-MB-231 breast is 90.3%; in the assay on RXF 393 renal, 112%; with SF-268 CNS it was 101%; in the assay with SF-295 CNS, 106%; with SF-539 CNS, 104%; in the assay with UACC-257 melanoma, 114%. Further, the growth in the assay on M14 melanoma was 97.2%; with HCT-15 colon it was 91.4%.

In the case of `Cc1nc2ccccc2c(/C=C/c2ccccc2)c1C(=O)/C=C/c1ccc(Cl)cc1`, the growth with NCI-H23 lung was 34.8%; in the assay on NCI-H322M lung it was 50%; in the assay with HOP-62 NSCLC, 11.7%; with NCI-H460 lung, -37.6% (active); in the assay on HOP-92 NSCLC, 46.9%; in the assay on NCI-H522 lung it was -18.9% (active). Further, the growth in the assay with A549/ATCC NSCLC is 25.3%; in the assay on 786-0 renal, 2.52% (active); in the assay with COLO 205 colon, 31.3%; in the assay on DU-145 prostate, 4.72% (active); in the assay on K-562 leukemia, 5.19% (active); in the assay with MALME-3M melanoma, 40.8%. The growth in the assay on MDA-MB-231 breast was 8.28% (active); with RXF 393 renal, -28.2% (active); with SF-268 CNS, 44.6%; in the assay with SF-295 CNS it was 29%; in the assay on SF-539 CNS, 26.6%; in the assay on UACC-257 melanoma, 29.9%. Further, the growth in the assay on M14 melanoma is 17.1%; with HCT-15 colon, -13.2% (active).

Regarding `Brc1ccc(Oc2ccc(Nc3ncnc4onc(-c5ccccc5)c34)cc2)cc1`, the growth was 94.3% with NCI-H23 lung; 110% in the assay with NCI-H322M lung; 99.8% in the assay with HOP-62 NSCLC; 103% in the assay with NCI-H460 lung; 110% in the assay with HOP-92 NSCLC; 97.8% in the assay on NCI-H522 lung. The growth was 95.5% with A549/ATCC NSCLC; 98.5% with 786-0 renal; 112% with COLO 205 colon; 102% in the assay on DU-145 prostate; 92.4% in the assay with K-562 leukemia; 103% in the assay on MALME-3M melanoma. The growth in the assay on MDA-MB-231 breast was 98.3%; in the assay with RXF 393 renal it was 103%; with SF-268 CNS it was 96.7%; with SF-295 CNS, 92.2%; in the assay with SF-539 CNS, 96.2%; with UACC-257 melanoma, 98%. The growth with M14 melanoma is 98.3%; in the assay with HCT-15 colon, 103%.

On to `N#C/C(=C1\SC(=O)CN1c1ccccc1)c1nc2ccccc2s1`, for which the growth was 75.8% in the assay with NCI-H23 lung; 102% in the assay with NCI-H322M lung; 94.4% in the assay with HOP-62 NSCLC; 97.1% in the assay on NCI-H460 lung; 102% in the assay with HOP-92 NSCLC; 80.5% in the assay with NCI-H522 lung. For the same compound, the growth is 97% with A549/ATCC NSCLC; 102% in the assay on 786-0 renal; 103% in the assay on COLO 205 colon; 99.7% with DU-145 prostate; 82.8% with K-562 leukemia; 99.3% in the assay on MALME-3M melanoma. Besides, the growth in the assay with MDA-MB-231 breast was 85.5%; in the assay with RXF 393 renal, 105%; in the assay on SF-268 CNS, 103%; with SF-295 CNS, 84.2%; with SF-539 CNS, 97.6%; in the assay with UACC-257 melanoma, 97%. Further, the growth in the assay with M14 melanoma was 91.2%; with HCT-15 colon, 95.8%.
